The values that follow come from PMC7862700, “An all-to-all approach to the identification of sequence-specific readers for epigenetic DNA modifications on cytosine”.

Test in all cases: DAPPL (digital affinity profiling via proximity ligation, sequencing); 10 mM Tris-HCl pH 7.5, 50 mM NaCl, 1 mM DTT, 4% glycerol, room temperature, 30 min; GST-TFs on glutathione beads, 16-mer random dsDNA library, 0.1% formaldehyde crosslink after washing; high values mean tight binding
The target in one assay is T1, FEV (Homo sapiens, UniProt Q99581 1-238).
T1 sequence: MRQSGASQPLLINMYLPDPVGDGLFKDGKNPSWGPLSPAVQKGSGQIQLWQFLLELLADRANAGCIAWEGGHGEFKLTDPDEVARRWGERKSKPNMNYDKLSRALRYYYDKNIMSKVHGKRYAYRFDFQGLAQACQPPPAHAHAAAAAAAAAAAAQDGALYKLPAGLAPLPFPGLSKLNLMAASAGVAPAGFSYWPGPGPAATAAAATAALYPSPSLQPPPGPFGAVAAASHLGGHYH
The following applies: protein: recombinant; tags: N-terminal GST; dsDNA, one strand shown. Put shortly:
(§1)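 Binding signal is defined as a hexamer's read frequency for one factor over its frequency for the tag-only sample. To obtain reads, GST-fused human transcription factors were expressed in yeast, captured on glutathione beads, barcoded with DNA and pooled with that sample. Pools met 200 nmole of a 16-mer random double-stranded DNA library in Tris/NaCl/DTT/glycerol buffer for 30 min at room temperature before washing, 0.1% formaldehyde crosslinking, proximity ligation (BsaI/T4 ligase, 1 h, 37 °C), PCR and Illumina NextSeq500 sequencing.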

In a further assay the target is ETV5 (Homo sapiens, UniProt P41161 1-510). Particulars: protein: recombinant; tags: N-terminal GST; dsDNA, one strand shown. Put shortly:
as §1

Another assay has as its target HSF1 (Homo sapiens, UniProt Q00613 1-529). Particulars: protein: recombinant; tags: N-terminal GST; chain copies: 3; dsDNA, one strand shown. Put shortly: as §1
The next assay deals with T2, SPIC (Homo sapiens, UniProt Q8N5J4 1-248).
T2 sequence: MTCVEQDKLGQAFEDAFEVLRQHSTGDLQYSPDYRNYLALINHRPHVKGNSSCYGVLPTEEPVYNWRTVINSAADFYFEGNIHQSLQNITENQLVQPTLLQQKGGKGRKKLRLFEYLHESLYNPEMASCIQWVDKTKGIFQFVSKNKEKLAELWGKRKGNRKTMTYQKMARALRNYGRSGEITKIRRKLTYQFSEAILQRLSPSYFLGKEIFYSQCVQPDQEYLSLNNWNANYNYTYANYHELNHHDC
Particulars: protein: recombinant; tags: N-terminal GST; dsDNA, one strand shown. The method in brief:
as §1

The next assay deals with ELF4 (Homo sapiens, UniProt Q99607 1-663). The following applies: protein: recombinant; tags: N-terminal GST; dsDNA, one strand shown. Put shortly: as §1
Chain of ELF4 (Q99607 whole entry): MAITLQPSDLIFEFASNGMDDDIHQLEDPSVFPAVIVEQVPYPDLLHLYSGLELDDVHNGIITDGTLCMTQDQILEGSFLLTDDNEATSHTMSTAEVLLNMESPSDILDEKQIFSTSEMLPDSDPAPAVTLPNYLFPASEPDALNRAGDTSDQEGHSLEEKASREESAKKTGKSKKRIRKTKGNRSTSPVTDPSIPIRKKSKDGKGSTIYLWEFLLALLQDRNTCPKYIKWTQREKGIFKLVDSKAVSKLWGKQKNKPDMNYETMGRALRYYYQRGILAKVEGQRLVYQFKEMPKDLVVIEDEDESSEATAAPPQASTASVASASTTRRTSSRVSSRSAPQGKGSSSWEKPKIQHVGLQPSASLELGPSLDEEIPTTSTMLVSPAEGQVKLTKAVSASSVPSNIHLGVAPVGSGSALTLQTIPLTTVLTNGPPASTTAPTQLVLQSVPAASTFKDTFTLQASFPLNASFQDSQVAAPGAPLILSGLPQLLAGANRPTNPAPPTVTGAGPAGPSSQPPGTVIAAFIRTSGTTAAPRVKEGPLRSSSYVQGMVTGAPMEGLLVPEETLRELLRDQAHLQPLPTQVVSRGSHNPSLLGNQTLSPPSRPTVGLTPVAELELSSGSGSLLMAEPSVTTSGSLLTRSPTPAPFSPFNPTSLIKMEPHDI
Another assay addresses T3, ELK4 (Homo sapiens, UniProt P28324-2 1-405).
T3 sequence: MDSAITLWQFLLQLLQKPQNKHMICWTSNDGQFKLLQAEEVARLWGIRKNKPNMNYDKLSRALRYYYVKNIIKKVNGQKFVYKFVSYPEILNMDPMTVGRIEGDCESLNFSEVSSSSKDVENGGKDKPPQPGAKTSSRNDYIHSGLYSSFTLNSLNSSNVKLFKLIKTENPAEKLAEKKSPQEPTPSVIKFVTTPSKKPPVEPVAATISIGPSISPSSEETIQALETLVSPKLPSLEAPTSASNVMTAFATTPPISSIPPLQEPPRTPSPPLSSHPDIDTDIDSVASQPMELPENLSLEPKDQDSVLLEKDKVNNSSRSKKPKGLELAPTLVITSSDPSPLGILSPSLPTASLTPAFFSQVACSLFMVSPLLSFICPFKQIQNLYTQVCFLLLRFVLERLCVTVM
The following applies: protein: recombinant; tags: N-terminal GST; dsDNA, one strand shown. The method in brief:
as §1

The next assay addresses T4, ETV2 (Homo sapiens, UniProt O00321 1-342).
T4 sequence: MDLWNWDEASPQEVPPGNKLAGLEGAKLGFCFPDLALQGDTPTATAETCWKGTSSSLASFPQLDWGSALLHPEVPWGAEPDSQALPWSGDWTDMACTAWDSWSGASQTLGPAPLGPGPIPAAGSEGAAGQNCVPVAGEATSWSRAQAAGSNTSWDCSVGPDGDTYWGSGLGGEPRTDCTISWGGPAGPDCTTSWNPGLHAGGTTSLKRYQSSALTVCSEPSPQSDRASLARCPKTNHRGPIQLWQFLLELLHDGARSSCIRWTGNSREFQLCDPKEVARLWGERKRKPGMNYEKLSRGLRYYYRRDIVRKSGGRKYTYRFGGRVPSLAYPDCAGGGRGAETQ
Particulars: protein: recombinant; tags: N-terminal GST; dsDNA, one strand shown. The method in brief: as §1

The target of another assay is T5, ELF3 (Homo sapiens, UniProt P78545 1-371).
T5 sequence: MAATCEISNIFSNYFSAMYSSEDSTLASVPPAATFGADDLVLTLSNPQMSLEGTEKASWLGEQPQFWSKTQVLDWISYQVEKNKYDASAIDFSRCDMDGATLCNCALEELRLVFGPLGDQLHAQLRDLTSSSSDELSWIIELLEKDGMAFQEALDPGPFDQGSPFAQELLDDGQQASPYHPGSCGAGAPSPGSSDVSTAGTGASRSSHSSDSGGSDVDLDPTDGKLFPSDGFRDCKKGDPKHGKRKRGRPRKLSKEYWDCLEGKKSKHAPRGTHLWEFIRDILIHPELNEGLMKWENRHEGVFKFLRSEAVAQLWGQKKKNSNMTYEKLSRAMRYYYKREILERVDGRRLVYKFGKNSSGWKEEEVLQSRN
The following applies: protein: recombinant; tags: N-terminal GST; dsDNA, one strand shown. The method in brief: as §1

In the next assay the target is CRX (Homo sapiens, UniProt O43186 1-299). Particulars: protein: recombinant; tags: N-terminal GST; dsDNA, one strand shown. Put shortly: as §1
Chain of CRX (O43186 whole entry): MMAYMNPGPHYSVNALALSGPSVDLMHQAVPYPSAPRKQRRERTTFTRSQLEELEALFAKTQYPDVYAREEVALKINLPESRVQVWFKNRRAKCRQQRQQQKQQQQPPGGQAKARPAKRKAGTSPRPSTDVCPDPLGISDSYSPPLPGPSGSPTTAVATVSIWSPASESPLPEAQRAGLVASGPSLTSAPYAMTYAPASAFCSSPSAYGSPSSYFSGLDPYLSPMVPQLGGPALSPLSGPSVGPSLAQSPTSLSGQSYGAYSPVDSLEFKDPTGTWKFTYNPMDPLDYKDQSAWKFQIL
In another assay the target is ETV1 (Homo sapiens, UniProt P50549 1-477). The following applies: protein: recombinant; tags: N-terminal GST; dsDNA, one strand shown. The method in brief:
as §1

A further assay addresses T6, ERF (Homo sapiens, UniProt P50548 1-548).
T6 sequence: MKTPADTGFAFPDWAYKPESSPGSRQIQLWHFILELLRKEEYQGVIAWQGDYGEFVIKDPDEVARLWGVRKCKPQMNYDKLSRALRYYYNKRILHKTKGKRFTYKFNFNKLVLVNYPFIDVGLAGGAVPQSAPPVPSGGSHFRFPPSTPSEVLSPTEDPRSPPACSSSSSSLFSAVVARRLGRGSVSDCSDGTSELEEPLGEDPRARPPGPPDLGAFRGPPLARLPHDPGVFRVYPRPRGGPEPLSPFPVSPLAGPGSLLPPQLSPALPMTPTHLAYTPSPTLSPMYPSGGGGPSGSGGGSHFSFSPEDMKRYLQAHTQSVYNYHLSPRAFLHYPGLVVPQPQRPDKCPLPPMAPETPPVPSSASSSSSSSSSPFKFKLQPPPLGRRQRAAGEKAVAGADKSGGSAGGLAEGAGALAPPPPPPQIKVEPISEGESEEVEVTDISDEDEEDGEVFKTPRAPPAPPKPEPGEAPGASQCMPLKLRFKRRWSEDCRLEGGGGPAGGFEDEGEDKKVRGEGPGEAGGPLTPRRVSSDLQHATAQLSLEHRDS
Particulars: protein: recombinant; tags: N-terminal GST; dsDNA, one strand shown. Put shortly: as §1

The target in another assay is T7, ETV3L (Homo sapiens, UniProt Q6ZN32 1-361).
T7 sequence: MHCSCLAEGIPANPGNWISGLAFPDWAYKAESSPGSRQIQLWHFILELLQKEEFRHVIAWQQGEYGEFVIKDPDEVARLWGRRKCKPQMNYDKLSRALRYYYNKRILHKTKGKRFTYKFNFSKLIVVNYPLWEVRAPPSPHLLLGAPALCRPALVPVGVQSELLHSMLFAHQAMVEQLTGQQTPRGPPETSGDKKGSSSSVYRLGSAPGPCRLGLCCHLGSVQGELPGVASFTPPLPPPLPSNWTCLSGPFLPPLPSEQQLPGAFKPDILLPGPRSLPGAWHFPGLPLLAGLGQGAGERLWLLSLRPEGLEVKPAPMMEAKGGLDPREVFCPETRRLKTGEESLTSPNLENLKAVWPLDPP
The following applies: protein: recombinant; tags: N-terminal GST; dsDNA, one strand shown. Put shortly:
as §1

The target in a further assay is T8, ETS2 (Homo sapiens, UniProt P15036 1-469).
T8 sequence: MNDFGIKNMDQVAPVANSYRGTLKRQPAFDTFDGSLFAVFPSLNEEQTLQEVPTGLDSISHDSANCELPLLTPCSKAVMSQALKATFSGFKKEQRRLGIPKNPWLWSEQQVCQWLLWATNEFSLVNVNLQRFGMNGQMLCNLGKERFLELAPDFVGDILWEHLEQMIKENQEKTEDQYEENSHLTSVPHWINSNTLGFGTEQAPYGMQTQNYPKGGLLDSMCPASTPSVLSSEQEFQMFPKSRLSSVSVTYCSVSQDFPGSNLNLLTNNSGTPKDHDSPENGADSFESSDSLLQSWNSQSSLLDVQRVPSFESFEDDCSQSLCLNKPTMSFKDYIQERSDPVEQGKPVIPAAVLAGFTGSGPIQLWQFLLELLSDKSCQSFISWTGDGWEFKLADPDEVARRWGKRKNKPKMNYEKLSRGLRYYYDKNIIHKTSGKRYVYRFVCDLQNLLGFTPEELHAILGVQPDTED
Particulars: protein: recombinant; tags: N-terminal GST; dsDNA, one strand shown. Put shortly: as §1

Another assay concerns the target T9, SPDEF (Homo sapiens, UniProt O95238 1-335).
T9 sequence: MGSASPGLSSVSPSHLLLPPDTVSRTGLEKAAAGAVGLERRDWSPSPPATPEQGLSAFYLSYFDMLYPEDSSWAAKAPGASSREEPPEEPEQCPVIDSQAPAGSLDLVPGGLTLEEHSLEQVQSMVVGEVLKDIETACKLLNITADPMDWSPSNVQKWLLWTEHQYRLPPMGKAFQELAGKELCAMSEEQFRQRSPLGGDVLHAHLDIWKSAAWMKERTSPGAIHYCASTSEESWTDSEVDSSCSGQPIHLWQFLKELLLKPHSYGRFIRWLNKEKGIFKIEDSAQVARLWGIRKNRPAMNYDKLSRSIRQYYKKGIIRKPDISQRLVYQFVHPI
Particulars: protein: recombinant; tags: N-terminal GST; dsDNA, one strand shown. The method in brief:
as §1

Another assay deals with T10, ETV7 (Homo sapiens, UniProt Q9Y603 1-341).
T10 sequence: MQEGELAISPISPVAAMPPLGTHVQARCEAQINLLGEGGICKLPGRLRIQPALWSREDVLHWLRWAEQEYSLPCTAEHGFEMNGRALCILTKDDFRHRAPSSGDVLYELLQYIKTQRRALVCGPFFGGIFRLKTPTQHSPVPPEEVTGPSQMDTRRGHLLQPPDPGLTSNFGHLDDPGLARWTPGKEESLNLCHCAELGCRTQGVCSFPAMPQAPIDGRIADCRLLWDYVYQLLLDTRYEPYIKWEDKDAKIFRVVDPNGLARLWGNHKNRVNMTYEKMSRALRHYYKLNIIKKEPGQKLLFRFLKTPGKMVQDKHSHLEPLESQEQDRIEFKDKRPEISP
Particulars: protein: recombinant; tags: N-terminal GST; dsDNA, one strand shown. Put shortly:
as §1

For the next assay, the target named is T11, ELF5 (Homo sapiens, UniProt Q9UKW6-2 1-255).
T11 sequence: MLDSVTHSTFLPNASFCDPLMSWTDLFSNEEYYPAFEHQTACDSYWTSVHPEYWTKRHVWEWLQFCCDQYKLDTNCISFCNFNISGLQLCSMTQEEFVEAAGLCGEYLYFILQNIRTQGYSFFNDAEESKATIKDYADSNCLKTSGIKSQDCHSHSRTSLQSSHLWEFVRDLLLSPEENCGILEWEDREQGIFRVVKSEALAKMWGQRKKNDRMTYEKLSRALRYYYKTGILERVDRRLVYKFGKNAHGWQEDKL
Particulars: protein: recombinant; tags: N-terminal GST; dsDNA, one strand shown. Put shortly: as §1

The target of another assay is T12, ETV3 (Homo sapiens, UniProt P41162-2 1-143).
T12 sequence: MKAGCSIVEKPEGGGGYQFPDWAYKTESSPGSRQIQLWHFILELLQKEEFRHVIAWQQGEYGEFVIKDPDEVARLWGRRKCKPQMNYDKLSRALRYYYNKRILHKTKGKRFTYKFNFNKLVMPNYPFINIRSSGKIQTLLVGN
The following applies: protein: recombinant; tags: N-terminal GST; dsDNA, one strand shown. Put shortly: as §1

For another assay, the target named is ETV6 (Homo sapiens, UniProt P41212 1-452). The following applies: protein: recombinant; tags: N-terminal GST; dsDNA, one strand shown. The method in brief: as §1
Chain of ETV6 (P41212 whole entry): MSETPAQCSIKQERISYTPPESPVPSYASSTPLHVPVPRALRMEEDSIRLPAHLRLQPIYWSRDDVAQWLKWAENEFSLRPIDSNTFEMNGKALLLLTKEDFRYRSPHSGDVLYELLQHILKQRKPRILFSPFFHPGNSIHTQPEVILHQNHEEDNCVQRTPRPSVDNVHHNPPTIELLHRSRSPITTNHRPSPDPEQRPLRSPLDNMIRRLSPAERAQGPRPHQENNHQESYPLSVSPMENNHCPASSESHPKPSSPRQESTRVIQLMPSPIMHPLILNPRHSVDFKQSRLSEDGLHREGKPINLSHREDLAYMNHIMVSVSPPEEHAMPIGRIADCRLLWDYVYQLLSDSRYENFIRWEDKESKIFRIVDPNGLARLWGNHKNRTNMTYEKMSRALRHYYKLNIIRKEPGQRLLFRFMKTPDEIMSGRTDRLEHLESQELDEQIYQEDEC

Chain of HSF1 (Q00613 whole entry): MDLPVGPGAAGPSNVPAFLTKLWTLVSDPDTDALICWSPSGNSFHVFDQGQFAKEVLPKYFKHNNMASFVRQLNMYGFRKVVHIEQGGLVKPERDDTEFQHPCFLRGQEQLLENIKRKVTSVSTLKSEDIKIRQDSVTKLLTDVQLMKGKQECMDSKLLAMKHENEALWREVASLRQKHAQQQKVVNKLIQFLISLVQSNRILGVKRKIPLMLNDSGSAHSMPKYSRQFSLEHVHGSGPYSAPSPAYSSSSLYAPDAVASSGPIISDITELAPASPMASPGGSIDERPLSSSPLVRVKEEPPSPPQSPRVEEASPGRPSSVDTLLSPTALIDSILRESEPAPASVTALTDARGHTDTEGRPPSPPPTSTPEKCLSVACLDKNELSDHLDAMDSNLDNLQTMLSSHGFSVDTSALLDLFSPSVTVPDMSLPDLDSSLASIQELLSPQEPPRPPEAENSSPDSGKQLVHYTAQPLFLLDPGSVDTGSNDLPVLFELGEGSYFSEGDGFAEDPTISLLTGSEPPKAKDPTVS
Chain of ETV1 (P50549 whole entry): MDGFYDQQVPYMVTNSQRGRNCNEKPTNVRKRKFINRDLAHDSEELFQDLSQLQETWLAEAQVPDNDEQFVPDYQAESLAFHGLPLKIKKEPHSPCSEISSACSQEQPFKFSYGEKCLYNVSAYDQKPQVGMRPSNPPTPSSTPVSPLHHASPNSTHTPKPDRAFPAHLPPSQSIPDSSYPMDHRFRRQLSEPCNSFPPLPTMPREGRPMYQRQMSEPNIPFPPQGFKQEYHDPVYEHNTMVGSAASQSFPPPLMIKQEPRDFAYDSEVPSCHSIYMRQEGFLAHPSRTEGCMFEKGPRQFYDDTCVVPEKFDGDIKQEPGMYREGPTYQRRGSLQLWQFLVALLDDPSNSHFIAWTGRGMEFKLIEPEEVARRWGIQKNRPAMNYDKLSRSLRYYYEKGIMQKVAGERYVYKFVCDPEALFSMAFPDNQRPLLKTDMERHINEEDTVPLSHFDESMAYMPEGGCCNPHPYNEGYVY
Chain of ETV5 (P41161 whole entry): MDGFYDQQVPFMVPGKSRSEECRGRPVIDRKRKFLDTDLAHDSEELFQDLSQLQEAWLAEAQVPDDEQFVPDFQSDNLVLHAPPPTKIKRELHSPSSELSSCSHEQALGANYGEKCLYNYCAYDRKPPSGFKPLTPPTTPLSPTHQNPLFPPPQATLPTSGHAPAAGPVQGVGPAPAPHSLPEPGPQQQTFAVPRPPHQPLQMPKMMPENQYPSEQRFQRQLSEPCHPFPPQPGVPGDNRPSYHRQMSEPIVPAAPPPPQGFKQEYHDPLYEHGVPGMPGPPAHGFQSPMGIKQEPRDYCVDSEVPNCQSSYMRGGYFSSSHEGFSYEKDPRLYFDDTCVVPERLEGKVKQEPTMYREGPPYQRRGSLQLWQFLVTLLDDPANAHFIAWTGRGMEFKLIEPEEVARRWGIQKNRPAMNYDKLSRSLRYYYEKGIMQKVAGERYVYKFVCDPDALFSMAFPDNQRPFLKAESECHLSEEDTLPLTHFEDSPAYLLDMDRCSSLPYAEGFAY

For the sequence TGGCCT, the binding signal in the assay with FEV was 1.54 fold enrichment (6-mer frequency, TF over GST control); with ETV5, 1.4 fold enrichment (6-mer frequency, TF over GST control); with HSF1 it was 1.32 fold enrichment (6-mer frequency, TF over GST control); with SPIC, 1.26 fold enrichment (6-mer frequency, TF over GST control); with ELF4, 1.51 fold enrichment (6-mer frequency, TF over GST control); with ELK4, 1.53 fold enrichment (6-mer frequency, TF over GST control). Also, the binding signal with ETV2 was 1.46 fold enrichment (6-mer frequency, TF over GST control); with ELF3 it was 1.47 fold enrichment (6-mer frequency, TF over GST control); with CRX, 1.31 fold enrichment (6-mer frequency, TF over GST control); with ETV1 it was 1.27 fold enrichment (6-mer frequency, TF over GST control); in the assay with ERF, 1.38 fold enrichment (6-mer frequency, TF over GST control); with ETV3L, 1.37 fold enrichment (6-mer frequency, TF over GST control). Also, the binding signal with ETS2 is 1.32 fold enrichment (6-mer frequency, TF over GST control); with SPDEF it was 1.42 fold enrichment (6-mer frequency, TF over GST control); in the assay with ETV7, 1.42 fold enrichment (6-mer frequency, TF over GST control); with ELF5 it was 1.33 fold enrichment (6-mer frequency, TF over GST control); with ETV3, 1.35 fold enrichment (6-mer frequency, TF over GST control); with ETV6, 1.5 fold enrichment (6-mer frequency, TF over GST control).
